# Out of some 48,000 compounds screened, about 13,000 (27%) showed an effect of 50% or more. The list shows a part of the results.
# System: Wolbachia pipientis
# Experiment: Anti-Wolbachia Cell-Based Screen
# Format: functional
# Design: scale not given: in the data most compounds retested in dose-response had high values
# Conditions: 5 µM
row,SMILES,Percent Effect [%]
1,CC(C)NC(=O)CC1COC2(CCN(Cc3cccnc3)CC2)C1.O=C(O)C(F)(F)F.O=C(O)C(F)(F)F (stereo unspecified),94.4
2,Cc1ccncc1C(=O)N1CC[C@@]2(O)CCN(C3CCCCC3)C[C@H]2C1,-0.1912
3,COCC1CC2(CCN(Cc3ccccn3)CC2)CN1c1ncccn1.O=C(O)C(F)(F)F.O=C(O)C(F)(F)F.O=C(O)C(F)(F)F (stereo unspecified),0.4015
4,CN(Cc1cc(-c2cccnc2)no1)C(=O)c1cccn1C,-14.42
5,COCCn1nc(C(=O)N(C)Cc2cccnc2)ccc1=O,131.6
6,Cc1cc(CN2CCN(C(=O)NCc3ccc(C)s3)CC2)no1,0.1424
7,COC[C@]12COC[C@H]1CN(Cc1ccc3c(c1)OCO3)C2.O=C(O)C(F)(F)F,110.8
8,CCc1noc(C(C)N2CCN(Cc3cnc(C)cn3)CC2)n1 (stereo unspecified),14.64
9,O=C(Nc1ccccc1)NC1CCN(C2CCOC2)CC1 (stereo unspecified),-12.98
10,Cc1ncn(-c2cc(N3CCN(S(C)(=O)=O)CC3)ncn2)c1C,-0.4612
11,COc1ccc(C(C(=O)O)N(C)Cc2c(C)nn(C)c2C)c(C)c1 (stereo unspecified),108.6
12,CCC(NC(=O)NCc1nncn1CC)c1ccc(OC)cc1 (stereo unspecified),-10.18
13,CC(C)c1noc(C(C)N2CCN(Cc3noc(C(C)(C)C)n3)CC2)n1 (stereo unspecified),117.7
14,Cc1nc(C2CCCN2C(=O)c2ccc(=O)n(C)n2)no1 (stereo unspecified),4.232
15,Cc1cc(C)nc(N2CCCC(Cn3cc(CN(C)C)nn3)C2)n1 (stereo unspecified),5.215
16,O=S1(=O)COCCN1Cc1ccc(F)cc1Cl,116.6
17,O=C(C1CCC1)N1CCN(C(=O)c2cnccn2)[C@H]2CS(=O)(=O)C[C@H]21,-11.57
18,O=C(O)C(F)(F)F.O=C(c1ccco1)N1CC2(CCNCC2)c2cc(Cl)ccc21,104.6
19,c1cnnc(N2CCCC(NCc3nc(-c4cccs4)no3)C2)c1 (stereo unspecified),-0.05894
20,CC(C(=O)N1CCCC1)S(=O)(=O)Cc1noc(C(C)(C)C)n1 (stereo unspecified),-6.108
21,CCN(C)C[C@@H]1CN(C(=O)c2cc(-c3ccc(F)cc3)n[nH]2)C[C@@H]1CO,95.72
22,CNC(=O)CCc1cc(C2CCCN2C(=O)CO)nc(C)n1 (stereo unspecified),135.9
23,Cc1cnc(CNc2ccc(C(=O)NCc3ccco3)cc2C)o1,-1.967
24,O=C(c1cncc(Br)c1)N1CCC(O)(Cn2ccc3ccncc32)CC1,-1.363

row,SMILES,Percent Effect [%]
1,Cc1nc(N2C[C@@H](CN3CCCN(C)CC3)[C@@H](CO)C2)c2ccsc2n1,13.06
2,CS(=O)(=O)N(Cc1ccon1)c1ccc(F)cc1,-1.74
3,Cc1cnn(CCCN2C(=O)CCc3ccccc32)c1,16.17
4,CCc1nc(CN2CCCN(c3nc4ccccc4o3)CC2)no1,1.249
5,O=C(O)c1ccccc1CN1CCCC(Cc2ccn[nH]2)C1 (stereo unspecified),106.4
6,Cn1ncc2c1CCCC2NCc1cnc(-c2ccccc2)nc1 (stereo unspecified),-0.06204
7,O=C(O)c1ccc2[nH]cc(CN3CCOCC3)c2c1,-9.058
8,Cc1[nH]c(-c2ccccc2)nc1C(=O)N1CCc2[nH]cnc2C1C(=O)O (stereo unspecified),-27.35
9,CC(=O)c1cccc(NC(=O)NCCc2nnc[nH]2)c1,-18
10,Cc1ccc(CNC(=O)Nc2cc(C(F)(F)F)c[nH]c2=O)cn1,3.357
11,CCCN1CCN(S(=O)(=O)c2ncn(C)c2Cl)CC1,1.683
12,Cc1cccc(OCCC(=O)N(C)CC(C)C#N)c1C (stereo unspecified),20.16
13,CCn1nc(C)c(CNCCn2cc(C)cn2)c1C,-3.614
14,CS(=O)(=O)N1CCCC(Cc2cncc(Br)c2)CC1 (stereo unspecified),127
15,COc1ccc(N2CCCC3(C2)CN(c2cccnc2)CCO3)cc1.O=C(O)C(F)(F)F (stereo unspecified),0.9473
16,CN(Cc1noc(C2CC2)n1)C1CCN(CCn2cc(C#N)cn2)C1 (stereo unspecified),90.88
17,COCCN1CCn2c(nc3cc(C(=O)NC(C)C)ccc32)C1,122.8
18,OC1CN(Cc2cccc(N3CCOCC3)c2)Cc2ccccc21 (stereo unspecified),-36.91
19,CNS(=O)(=O)c1cccc(C(C)NCc2cccc(O)c2)c1 (stereo unspecified),-12.85
20,Cc1nc(C2CCN(C(=O)c3cccnc3)CC2)c2sccn12,-3.155
21,FC(F)C(F)(F)COCc1ncnn1-c1ccc2c(c1)OCO2,-0.1872
22,CN(C)C(=O)[C@H]1CO[C@H]2CCN(c3ncc(F)cn3)C[C@H]2C1.O=C(O)C(F)(F)F,120.2
23,Cc1csc(CN2CCC(C(=O)O)(n3ccc(-c4ccco4)n3)CC2)n1,105
24,CC(C)c1nnc2n1CCN(C(=O)c1cnc(C3CC3)s1)C2,-14.42

row,SMILES,Percent Effect [%]
1,COCCn1nc(C(=O)N2CCN(C)CC2C)ccc1=O (stereo unspecified),-13.53
2,CC(C)N1CCC(CC(=O)N(C)CC(=O)c2ccc(O)cc2)CC1,-41.3
3,O=C(NCCNc1ccc(C(F)(F)F)cn1)c1ccc(Br)cc1F,1.294
4,CCc1nnc2n1CCN(CCC(=O)Nc1cc(C)on1)C2,-8.821
5,O=C(O)C(F)(F)F.O=C(O)C(F)(F)F.c1cnc(N2CCOCC3(CCCN(CC4CC4)C3)C2)cn1 (stereo unspecified),-18.67
6,Cc1nnc(SCCNC(=O)c2cc(S(N)(=O)=O)ccc2F)s1,5.633
7,Cc1c(C(=O)N(C)CC(C)O)sc2nc(C(F)(F)F)ccc12 (stereo unspecified),9.483
8,Cc1nc(-c2cc(C(=O)NCC(C)(C)CO)c3ccccn23)cs1,-18.5
9,COc1ccc(F)c(CN2CCCC(c3cc(O)nc(C)n3)C2)c1 (stereo unspecified),108.4
10,CC(C)n1c2ccccc2c2c1cc(C(=O)NCCO)n2C(=O)N(C)C,98.19
11,COCc1cnc2n1CCN(C(=O)c1cc3ccccc3o1)C2C (stereo unspecified),-14.51
12,CS(=O)(=O)CCC(=O)NC1(c2cccc(Br)c2)CC1,-24.79
13,O=C1CCCN1CC1CN(C(=O)CC2CCCC2)Cc2nccn2C1 (stereo unspecified),-15.1
14,Cc1n[nH]c(C)c1CN1CCC(c2cc(C(C)C)n[nH]2)CC1,7.572
15,CC(C)C(NC(=O)NCCNc1ncccn1)c1cccs1 (stereo unspecified),99.08
16,CC(=O)N1CCO[C@@H]2CN(S(=O)(=O)c3ccc(C)cc3)CC[C@@H]2C1,106.7
17,CN(C)C[C@@H]1C[C@@H]2CN(Cc3nccn3C)CC[C@@H]2N1CC1CC1,107.7
18,CC(C)(C)CC(=O)NCC(=O)NCC(O)c1ccc2ccccc2c1 (stereo unspecified),2.35
19,CCC(CNC(=O)c1ccco1)N1CCc2ccccc2C1 (stereo unspecified),8.519
20,O=C(Nc1ccccc1CCc1ccccn1)NC1CCOCC1,-7.389
21,CN1CC(=O)N(c2ccccc2)CC12CCN(Cc1nccn1C)C2.O=C(O)C(F)(F)F.O=C(O)C(F)(F)F (stereo unspecified),-13.15
22,CCCS(=O)(=O)NCc1cccnc1Oc1ccc(C)nc1,-8.382
23,COc1ccc2c(c1)nc1n2[C@@H](CNCc2ccccc2)COC1,-7.543
24,O=C(Nc1ccc(-n2cccn2)cc1)N1C[C@H](O)[C@@H](N2CCOCC2)C1,1.189

row,SMILES,Percent Effect [%]
1,COCCOCC(=O)Nc1ccc(C)cc1Cl,120.1
2,CCCSCC(=O)N1CCCC(c2nccn2Cc2ccncc2)C1 (stereo unspecified),15.91
3,O=C(c1cocn1)N1C[C@@H]2COC[C@]2(COc2cccnc2)C1,92.15
4,COCc1cncc2c1CCN(C(=O)c1cscn1)C2,104.1
5,O=C(CSc1ccc2c(c1)OCCO2)NS(=O)(=O)c1cccnc1,7.646
6,COCCN1CCCn2c(nc(CNC(=O)COC)cc2=O)C1.O=C(O)C(F)(F)F,101.5
7,CC(O)CN(C)C(=O)Nc1ccn(-c2cccc(C(F)(F)F)c2)n1 (stereo unspecified),-1.587
8,Cc1cc(C(=O)NC2CCN(c3ncccc3C#N)CC2)no1,-13.19
9,CC(=O)N1CCN(c2ccccc2CNc2ccc(C)cn2)CC1,1.224
10,O=C(c1ccc(F)cc1)N(CCCO)S(=O)(=O)c1cccs1,17.63
11,Cc1cc(C(N)=O)ccc1NC(=O)c1nc(N2CCCCC2)ncc1Cl,-13.62
12,COCCNC(=O)CN1CCN(c2nc3cc(C)ccc3o2)CC1,-13.48
13,CCN1CCN(C(=O)c2nc(C)n(-c3ccccc3Cl)n2)CC1,7.919
14,CNc1nc2c(s1)C(=O)CN(C(=O)NCCc1ccccc1)C2,90.96
15,CCn1cc(NC(=O)CN2CCC(Oc3ccccc3C)CC2)c(C)n1,103.8
16,CCc1cnc(N2CCCOC(CN3CCCC3)C2)nc1 (stereo unspecified),-1.454
17,CS(=O)(=O)NC1CCN(C(=O)c2ccc(Br)cc2)C1 (stereo unspecified),2.662
18,Cc1ccc(CN2Cc3nnn(C)c3C(COCc3ccccc3)C2)s1.O=C(O)C(F)(F)F (stereo unspecified),113.4
19,O=C(c1cc2c(s1)CCC2)N1CCCC1Cn1cccn1 (stereo unspecified),111
20,O=C(Nc1cnn(CC(=O)N2CCCO2)c1)c1ccccc1,1.203
21,Cc1ccc(CN2CCc3onc(C(=O)NC(C)C)c3C2)o1.O=C(O)C(F)(F)F,106.2
22,COCCN1CCOCC12CCN(Cc1ccn(C)n1)CC2.O=C(O)C(F)(F)F.O=C(O)C(F)(F)F,-14.13
23,O=C(Cc1ccccc1)N1CCC2(CC(=O)N(c3cccc(F)c3)C2)C1 (stereo unspecified),-7.146
24,Cc1cccc(CNC2CC3(CCN(CCO)CC3)c3ccccc32)n1.O=C(O)C(F)(F)F.O=C(O)C(F)(F)F (stereo unspecified),121.3

# From ChEMBL document CHEMBL3988442, “University of Dundee, Small-Polar-MMV Screening Library” (2021)
